High-throughput results as filed in PubChem BioAssay.
CCHFV vOTU inh = blocks the CCHF virus ovarian tumor domain protease. 370,000 tested, 0.55% active. CCHFV vOTU protease, Pep-AMC fluorescence. inhibition, % at 11.5 µM
GDH-TPI counter = inhibits GDH-TPI coupling enzymes, artifact for Mtb FBA screen. GDH-TPI coupled enzyme counterscreen, NADH absorbance. inhibition, % at 4.8 µM. 360,000 tested, 1.2% active
FBA Mtb inh = inhibits M. tuberculosis FBA enzyme; 360,000 tested, 2.3% active; inhibition, % at 1 µM; P9WQA3; purified M. tuberculosis FBA, fluorescence read-out; in the data active = inhibition above about 27%
RecA splice inh = Mtb RecA intein splicing inhibition; P9WHJ3; cell-free RecA intein splicing, fluorescence; inhibition, % (test concentration not listed); 290,000 tested, 0.75% active; AID 2221; in the data active = inhibition above about 30%
Target sequence (P9WHJ3 whole entry, looked up, canonical isoform): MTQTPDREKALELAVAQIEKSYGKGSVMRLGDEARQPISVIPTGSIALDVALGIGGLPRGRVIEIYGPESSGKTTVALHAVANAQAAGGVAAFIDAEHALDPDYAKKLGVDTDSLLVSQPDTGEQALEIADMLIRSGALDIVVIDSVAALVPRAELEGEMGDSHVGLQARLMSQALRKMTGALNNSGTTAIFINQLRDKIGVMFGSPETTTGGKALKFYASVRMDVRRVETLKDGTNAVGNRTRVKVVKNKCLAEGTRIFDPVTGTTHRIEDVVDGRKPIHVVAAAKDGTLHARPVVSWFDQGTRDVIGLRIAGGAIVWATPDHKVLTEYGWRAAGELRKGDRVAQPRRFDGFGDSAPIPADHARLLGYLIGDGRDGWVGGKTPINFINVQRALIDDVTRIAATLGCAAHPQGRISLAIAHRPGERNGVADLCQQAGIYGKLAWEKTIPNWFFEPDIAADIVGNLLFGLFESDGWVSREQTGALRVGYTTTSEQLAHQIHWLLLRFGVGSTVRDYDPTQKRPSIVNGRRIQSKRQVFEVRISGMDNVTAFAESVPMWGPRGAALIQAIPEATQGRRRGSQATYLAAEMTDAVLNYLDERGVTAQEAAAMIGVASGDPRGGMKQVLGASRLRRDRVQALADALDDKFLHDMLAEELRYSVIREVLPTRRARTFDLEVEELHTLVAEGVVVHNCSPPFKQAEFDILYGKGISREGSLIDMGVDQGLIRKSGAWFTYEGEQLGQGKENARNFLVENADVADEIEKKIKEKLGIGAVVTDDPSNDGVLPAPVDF
Each line names hits and unclear results; the compound was inactive in the other large screens. The list is not random: actives were taken first. Their share in the collection is about 4.2%. Rule as the data show it, unless noted: active = inhibition above about 30%; inactive = the rest.

O=C(N/C(=C/C=C/c1ccccc1)C(=O)N1CCOCC1)c1ccccc1Cl	none
Cn1cc(C(=O)N/N=C/C(Br)=C\c2ccccc2)ccc1=O	GDH-TPI counter 32
O=C1CC(N2CCN(c3ccc(C(=O)c4ccc(F)cc4)cc3)CC2)C(=O)N1 (centres undefined)	GDH-TPI counter 48
C/C(=N/N=C1/NC(=O)CC(C(=O)O)S1)c1ccccc1 (centres undefined)	none
CCOc1ccc(-n2c(N)c(C(=O)NCc3ccco3)c3nc4ccccc4nc32)cc1	FBA Mtb inh 52 (no result: CCHFV vOTU inh)
CC(=O)Nc1ccc(/C=N\NC(=O)c2cccc(S(=O)(=O)N(C)C)c2)cc1	none (no result: GDH-TPI counter, FBA Mtb inh, RecA splice inh)
Cc1ccc[n+](-c2[nH]c(=O)sc2/C=N/N=C(\[O-])c2cccnc2)c1	none
CCc1cccc2c(/C=N/NC(=O)c3cccc(S(=O)(=O)Nc4ccccc4Cl)c3)c[nH]c12	GDH-TPI counter 36.9
CCOC(=O)C1CCN(C(=O)C2CCN(S(=O)(=O)N3CCC4(CC3)OCCO4)CC2)CC1	none
COC(=O)Cn1cc(/C=N/NC(=O)c2ccc(C#N)cc2F)c2ccccc21	GDH-TPI counter 38.4
COc1ccc2cc(C(=O)C3CCCN(C(=O)c4cccnc4)C3)ccc2c1 (centres undefined)	FBA Mtb inh 163
N#Cc1c(C(F)(F)F)cc(-c2ccccc2)[nH]c1=O	FBA Mtb inh active
COc1ccc(-c2nnc(NC(=O)c3cc(C)on3)s2)cc1	GDH-TPI counter 35
CCn1cc(/C=C(\NC(=O)c2ccc(OC)cc2)C(=O)NCCCn2ccnc2)c2ccccc21	GDH-TPI counter 37 (no result: RecA splice inh)
Oc1ccc(C[C@H]2CNC(=S)N2CC2CCCN2C[C@H](Cc2ccc(O)cc2)N2C[C@H](Cc3ccc(O)cc3)N(CC3CCCCC3)C2=S)cc1 (some centres undefined)	none (no result: RecA splice inh)
CN(C=O)c1cc([N+](=O)[O-])ccc1OCc1ccccc1	none (no result: RecA splice inh)
CCCCNS(=O)(=O)/C=C/c1ccc(OC)cc1CNC(=O)OC(C)(C)C	none (no result: GDH-TPI counter, FBA Mtb inh, RecA splice inh)
O=C1NC(=O)/C(=C/c2ccco2)N1	GDH-TPI counter 39.7 (no result: RecA splice inh)
Cn1c(C(=O)NN)cc2cc(OCc3ccccc3)ccc21	GDH-TPI counter 31
O=c1[nH]c2cc3c(cc2cc1CN(CC1CCCO1)S(=O)(=O)c1ccc(Cl)cc1)OCCO3 (centres undefined)	none
COc1ccc(/C=N/NC(=O)c2cc3c(ccc4ccccc43)o2)cc1OC	none
O=C(O)c1cscc1-c1cccc2ccccc12	none (no result: RecA splice inh)
COc1ccccc1NC(=S)N/N=C/c1ccc(O)cc1	GDH-TPI counter 33
CCCCn1c(N)c(N(CCOC)C(=O)COC(=O)c2ccccc2OCC)c(=O)[nH]c1=O	none
COc1ccc(S(=O)(=O)n2ccc(-c3cnc(-c4ccccc4)s3)n2)cc1	none
O=c1ccc2cc(O[C@@H]3O[C@@H](CO)[C@H](O)[C@@H](O)[C@@H]3O)c(O)cc2o1	FBA Mtb inh active
O=C(Nc1ccccc1)N1CCC(C(=O)N2CCCC(C(F)(F)F)C2)CC1 (centres undefined)	none
CCn1ccc(C(=O)Nc2ncc(C)s2)n1	none
Cc1ccn(CC(=O)N/N=C/c2cc([N+](=O)[O-])ccc2O)n1	GDH-TPI counter 49.4
O=[N+]([O-])c1ccc(-c2ccc(/C=N/c3c(-c4ccco4)nc4ccccn34)o2)cc1	GDH-TPI counter 49.2
Cc1cc2c(=O)n(C)c(SCC(=O)NCC3CCCO3)nc2s1 (centres undefined)	none (no result: RecA splice inh)
Cc1csc(Nc2nc(N)c(C(=O)Nc3ccccc3)o2)n1	GDH-TPI counter 35
C#CCNC(=O)C[C@@H]1C[C@@]2(C(=O)OCC)CCC=C2N(Cc2ccc(Cl)cc2Cl)C1=O	none (no result: GDH-TPI counter, FBA Mtb inh, RecA splice inh)
CC(C)(C)OC(=O)c1c(N)n(Cc2ccco2)c2nc3ccccc3nc12	FBA Mtb inh 113.9
NC1=NC(=O)/C(=C\C=C\c2ccccc2)S1	none
O=C(N/N=C/c1ccc(Br)s1)c1c[nH]c2ccccc12	GDH-TPI counter 39.7
CCc1nc2ccccc2n1CC(=O)NC1CCS(=O)(=O)C1 (centres undefined)	none (no result: RecA splice inh)
CC(C)(O)[C@H]1Cc2cc3ccc(=O)oc3cc2O1	FBA Mtb inh active
N#C/C(=C/c1ccc(CNS(=O)(=O)c2ccccc2)o1)C(N)=O	GDH-TPI counter 37
COc1ccc(-c2cc(=O)c3c(O)cc(O)cc3o2)cc1	GDH-TPI counter 33.7 (no result: RecA splice inh)
CC(=O)c1ccc(NC(=O)CSc2nnc(C3CC3)n2C2CC2)cc1	none (no result: RecA splice inh)
CCOc1ccc(/C=N/NC(=O)c2ccc3nc[nH]c3c2)cc1OC	GDH-TPI counter 41.6 (no result: RecA splice inh)
O=C(CSc1n[nH]c(-c2ccccc2F)n1)Nc1cc(F)ccc1F	none (no result: RecA splice inh)
O=C(c1ccco1)[C@@H]1[C@@H]2C(=O)N(c3ccc(F)cc3)C(=O)[C@@H]2[C@H]2C=Cc3ccccc3N21	none (no result: RecA splice inh)
O=C(NCc1ccccc1F)C1CCCN1S(=O)(=O)c1ccc(Cl)cc1 (centres undefined)	none
CC(C)=CC(O)C/C(C)=C/COc1ccc2ccc(=O)oc2c1 (centres undefined)	FBA Mtb inh 83
Cc1ccc(S(=O)(=O)N2CCN(C(=O)[C@H](Cc3ccccc3)NC(=O)c3ccco3)CC2)cc1C	none (no result: RecA splice inh)
COc1ccc(/C=N/Nc2cn[nH]c(=O)c2Cl)cc1	GDH-TPI counter 35.8
Cc1cc(C)cc(NC(=S)N(Cc2ccc(Br)cc2)Cc2ccc(C(=O)O)cc2)c1	none
CC(C)c1c(C(=O)N/N=C/c2ccncc2)nnn1-c1nonc1N	none
CC1(C)Cc2c(cnn2-c2cccc(F)c2)C(NC(=O)c2ccc(=O)[nH]n2)C1 (centres undefined)	none
O=C(CN1C(=O)c2ccccc2C1=O)OCC(=O)N1CCCCC1	none (no result: RecA splice inh)
O=[N+]([O-])c1ccc(C=NNc2ccc(S(=O)(=O)O)cc2)cc1	GDH-TPI counter 31 (no result: RecA splice inh)
CCCCN(CC)CCCNC(=O)c1cc2c(-c3ccc(OC)c(OC)c3)nn(C)c2s1	none
Cn1c(C(=O)NCCN2CCOCC2)cc2c(=O)n3ccccc3nc21	FBA Mtb inh active
CN(C)/C=C/C(=O)c1cccc(C(F)(F)F)c1	GDH-TPI counter 50
C#CCn1c(=NC(=O)c2ccccc2[N+](=O)[O-])sc2cc(S(C)(=O)=O)ccc21	none
CC(=O)CSc1nc2cc3c(cc2cc1C#N)OCCO3	GDH-TPI counter 32.9
COc1cccc(-c2c(C(=O)N/N=C(\C)c3cccs3)nnn2-c2nonc2N)c1	GDH-TPI counter 30.8
CCN(CC(=O)Nc1ccc(C#N)cc1)CC(=O)Nc1ccc2c(c1)OCCO2	none (no result: RecA splice inh)
CSC1=N/C(=C\c2ccccc2Cl)C(=O)N1N(C)C	none
CC(=C\C(=O)O)/C(=C/c1ccco1)C(=O)O	none
CCS(=O)(=O)c1ccc(C=NNc2nc3ccccc3o2)cc1	GDH-TPI counter 37.0 (no result: RecA splice inh)
Cc1cccc(S(=O)(=O)N[C@@H]2CC[C@@H](CCNS(=O)(=O)c3ccccc3F)O[C@@H]2CO)c1	none (no result: GDH-TPI counter, FBA Mtb inh, RecA splice inh)
COc1ccccc1N1CCN(C(=O)CCNC(=O)c2ccco2)CC1	none (no result: RecA splice inh)
Cc1ccc(C(=O)NCC(=O)OCc2csc(-c3ccccc3)n2)cc1	none
CCN(CC)C(=O)CSc1n[nH]c(=O)n1CCc1ccccc1	FBA Mtb inh 148.2
CC1(C)Cc2c(sc3[nH]c(=S)n(Cc4ccco4)c(=O)c23)CO1	GDH-TPI counter 37
Cc1c(CCC(=O)O)c(=O)oc2cc(OCc3ccccc3F)ccc12	FBA Mtb inh 121
O=C(N/N=C/c1sc(=O)[nH]c1-[n+]1ccccc1)c1ccccc1[O-]	GDH-TPI counter 55.0
CC(=O)Oc1ccc2cc(-c3ccccc3)c(=O)oc2c1	FBA Mtb inh 158.0
CCn1c(SCC(=O)Nc2ccc(C)cc2)nc2nc3c(cc2c1=O)COC(C)(C)C3	GDH-TPI counter 31
